MARV entry inh – qHTS for inhibitors of binding or entry into cells for Marburg Virus; Marburg virus pseudotyped entry inhibition, cell reporter; Potency, µM (doses to about 37.8 µM), for the others: at the top dose activity change, negative = inhibition, hits mostly inhibitors; 1.8% of 300,000 active; calls by dose curve; tested in HEK293 cells; further: potency means the concentration at half of the fitted maximal effect; on the % scale 0 is the no-effect control and ±100 the full control effect
CHX counter – Cycloheximide Counterscreen for Small Molecule Inhibitors of Shiga Toxin. cell reporter, cycloheximide protein synthesis inhibition counterscreen. max response, %. 12% of 300,000 active. AID 2314, 2010; in the data active means max response mostly above about 13%, no sharp cut-off; inactive means mostly below about 14%; further: read at 38.3 µM for the half of the compounds with a filed dose; 0% is about no effect
Lassa entry inh – qHTS for Inhibitors of binding or entry into cells for Lassa Virus | Lassa virus pseudotype entry inhibition, cell reporter | Potency, µM (series often up to 37.9 µM), without a hit: top-dose activity change, negative = inhibition, most hits filed as inhibitors | 1.2% of 300,000 active | AID 540256, 2011; calls by dose curve; tested in HEK293 cells; further: potency means the concentration at half of the fitted maximal effect; on the % scale 0 is the no-effect control and ±100 the full control effect; nearly all actives have a fitted effect of over 50% in size
Shiga inhibitor – A qHTS for Small Molecule Inhibitors of Shiga Toxin. inhibition, % at 38.7 µM. Vero cells, Shiga toxin protein synthesis inhibition reporter. AID 2315, 2010. 9.2% of 290,000 active; in the data active means inhibition mostly above about 28%, no sharp cut-off; inactive means mostly below about 43%; further: 0% is about no effect
The depositor's hits bear a star; ? = inconclusive; . = no result given; + = active, no number; [ ] = remark or other dose. Sampled rows, rich in hits. Any-hit rate of the full collection: about 12%.

SMILES | MARV entry inh | CHX counter | Lassa entry inh | Shiga inhibitor
COc1ccccc1-c1n[nH]c(=S)n1Cc1ccco1 | . | -3 | . | 1
CCOC(=O)Cc1csc(N/N=C/c2ccccc2)n1 | ? | 61* | -1%[46.1 µM] | 104*
O=C1CCCC/C1=C\Nc1ccc(O)cc1 | -20% | 41* | 21% | 64*
COCCCn1c(SCC(=O)n2c(C)c(C)c3ccccc32)nnc1-c1ccoc1C | -18%[46.1 µM] | 7 | 7% | 55
COc1cc(C2C(C#N)=C(N)Oc3cc(O)ccc32)cc2c1OCO2 (centres undefined) | ? | 1 | -22% | -18
CC(=O)c1sc(NC(=O)C2(F)C(F)(F)C(F)(F)C(F)(F)C(F)(F)C2(F)F)nc1C | 2.6µM* | 13 | 1.6µM* | 25
O=C(COc1ccc2ccccc2c1)N1CCCC1 | ? | 40* | 22% | 79*
COc1ccc(-c2[nH]ncc2CN2CCC(OCc3cccnc3)CC2)c(F)c1 | ? | -2 | ? | -8
Cc1cc(NC(=O)CSc2nnc(-c3ccccc3)o2)no1 | 7%[46.1 µM] | -2 | 0%[46.1 µM] | 39
CC(C)S(=O)(=O)c1csc(C(=O)Nc2ccc(F)cc2)c1N | ? | 42* | ? | 53
COC(=O)c1sc(NC(=O)c2cc(-c3ccccc3)nc3ccccc23)c(C#N)c1C | ? | -1 | ? | -12
CCOC(=O)Cc1c(C)nc2c(-c3ccc(Cl)cc3)c[nH]n2c1=O | ? | -2 | -25% | 25
COc1ccc(Cl)cc1NC(=O)CSc1c2c(nc3ccccc13)CCC2 | -4%[46.1 µM] | . | 4%[46.1 µM] | .
O=C(Nc1ccc2c(c1)OCO2)c1c(Cl)nc2sccn12 | 5% | 25* | 12% | 103*
Cc1ccc([C@@H]2[C@@H]3C(=O)N(C)C(=O)[C@@H]3[C@@H]3C(=O)Nc4ccccc4C(=O)N23)cc1 | . | -2 | . | -5
O=C1NC(c2ccccc2Cl)Nc2ccccc21 (centres undefined) | ? | -4 | -3% | -27
C=CCNC(=S)N/N=C/c1ccc(C(F)(F)F)cc1 | . | 7 | . | 3
Oc1ccc(/C=N/N2CCN(c3ccccn3)CC2)cc1 | . | 27* | . | 101*
CC(=O)NCC(=O)N1CCCC(C(=O)c2ccc(Oc3ccccc3)cc2)C1 (centres undefined) | 3%[46.1 µM] | 13 | 4% | 20
COc1cc(/C=N/Nc2nc(=O)[nH]nc2C)cc(OC)c1O | 12%[46.1 µM] | 27* | 2% | 94*
COc1cc(C(=O)N/N=C/c2sccc2C)cc(OC)c1OC | ? | -2 | ? | 26
COc1ccc(CNC(=O)CCCSc2ccccc2)cc1 | -2%[46.1 µM] | -4 | 12% | -5
COc1ccc(C(=O)NC(=S)NC(C)(C)C)cc1Br | -4% | 21* | -5% | 71*
CCc1ccc(NC(=O)c2[nH]c(C)c(C(C)=O)c2C)cc1 | ? | 42* | ? | 56*
CCCOc1ccc(C2=NNC(=O)CC2)cc1 | 27% | 15* | -9% | 12
SMILES | MARV entry inh | CHX counter | Lassa entry inh | Shiga inhibitor
CC(C)CN(CCCNC(=O)CN1N=C(c2ccc(Cl)cc2)CCC1=O)CC(C)C | . | -1 | -21%[46.1 µM] | -7
O=C(Nc1cccc([N+](=O)[O-])c1)Nc1ccc2c(c1)CCC2 | ? | 12* | ? | 30
Cn1c(=O)c2cn(-c3ccccc3)cc2n(C)c1=O | 17%[46.1 µM] | -1 | 18% | -11
Cc1ccc(N2C(=O)CSC23C(=O)N(CC(=O)NCCc2ccccc2)c2ccccc23)cc1C (centres undefined) | . | . | -21%[46.1 µM] | .
S=c1[nH]c(-c2ccccc2)cn1/N=C/c1ccccc1Br | ? | 27* | 3% | 35
O=C1C(=O)N(Cc2cccc([N+](=O)[O-])c2)c2ccccc21 | 11µM* | -2 | ? | 13
Cn1cnnc1SCC(=O)Nc1ccc2nc(SCc3ccccc3Cl)sc2c1 | -2% | 19* | 48% | +
Cc1cc(N/N=C/c2ccc(O)c(C)c2O)nc(-c2ccccc2O)n1 | ? | 25* | ? | 32
Cc1cc(C)c2c(c1)C1C=CCC1C(C(=O)O)N2 (centres undefined) | . | 10 | . | -4
Cc1csc2c(NC3CCN(Cc4ccccc4)CC3)ncnc12 | 2.8µM* | -1 | -14%[46.1 µM] | 2
COc1ccc(CSCC(=O)Nc2ccccc2SC)cc1 | ? | 0 | -22% | -10
c1cncc(CNc2cccc(-c3nc4ccccc4[nH]3)c2)c1 | ? | 54* | ? | +
CC(C)Oc1cccc(-c2cc(C(=O)N3CCN(S(C)(=O)=O)CC3)c3ccccc3n2)c1 | -29% | 37* | -12% | 57
CCCOC(=O)c1ccc(NC(=O)/C=C/c2cccs2)cc1 | -27% | 33* | ? | 73*
O=C(Nc1cccc(F)c1)Nc1ccc2c(c1)CCC2 | ? | 25* | ? | 80*
C=Cc1ccc(Cn2c(=O)n(-c3cccc(C)c3)c(=O)c3c2c2cc(C)ccc2n3C)cc1 | . | . | -24%[46.1 µM] | .
COC1CC(C)C(OC)c2cc(O)cc(c2O)NC(=O)C(C)=CC=CC(C)C(OC(N)=O)C(C)=CC(C)C1OC (centres undefined) | 3.5µM* | . | ? | .
COc1cc2c(cc1NC(=O)CCC(=O)O)oc1ccccc12 | 15%[46.1 µM] | 4 | -3%[46.1 µM] | 1
CCCN(CCC)C(=O)CSc1nnc2cc(C)c3cc(C)cc(C)c3n12 | 14%[46.1 µM] | . | 0%[46.1 µM] | .
CC(=O)c1cccc(NS(=O)(=O)c2ccc(N/C=C\C(=O)c3ccc(C)cc3)cc2)c1 | ? | 13 | -3% | 15
COc1ccc(-c2n[nH]c(=S)n2-c2ccc(Br)cc2)cc1OC | . | 1 | . | -9
Cc1ccc(NC(=O)CSCC(=O)NNC(=O)c2ccoc2C)cc1 | -6% | . | 2% | .
O=C(OCc1cn([C@@H]2C[C@H](c3ccccc3)N(CC3CCCCC3)C[C@@H]2O)nn1)c1ccccc1 | . | . | -9%[46.1 µM] | .
COCCSc1nnc(NC(=O)c2ccco2)s1 | 6% | 20* | 2% | 36
Cc1cc(OCc2nc(-c3ccc(NC(=O)c4cccnc4)cc3)no2)ccc1Cl | ? | 0 | -23% | 10
SMILES | MARV entry inh | CHX counter | Lassa entry inh | Shiga inhibitor
O=C(Nc1cccc(S(=O)(=O)N2CCCCC2)c1)c1ccc(S(=O)(=O)C(F)F)cc1 | 4.5µM* | 1 | ? | 2
COc1ccc(NC(=O)c2cc(-c3ccco3)on2)cc1 | ? | 61* | ? | 89*
CCc1ccc(OCc2ccc(C(=O)NCc3ccccn3)o2)cc1 | ? | 32* | 4% | 19
CCn1c2ccccc2c2cc(NC(=O)CN(C)CC(=O)Nc3ccc(N4CCOCC4)cc3)ccc21 | . | -5 | . | 1
Oc1ccccc1C1C=C(c2ccc3c(c2)OCO3)NC(c2ccc(F)c(Br)c2)N1 (centres undefined) | . | 36* | . | 100*
COC(=O)c1cc(NC(=O)[C@H](CCS(C)(=O)=O)N2Cc3ccccc3C2=O)cc(C(=O)OC)c1 | 1%[46.1 µM] | . | 1%[46.1 µM] | .
Cn1cc(SCC(=O)Nc2nc3ccccc3s2)c2ccccc21 | -1% | 29* | 6% | 24
